One assay addresses PTBP2. Put plainly: pooled miR-30 sensor sort-seq; sequence = guide strand. Particulars: shRNA.
On to TAGTTCGTCAGATCCTCTCTTC, for which the sensor-assay potency score (higher = more potent) came to 0.267.

Turning to TTGGCTGTAACTACCATGCTGC, the sensor-assay potency score (higher = more potent) is -0.376.

On to TTTAATGTATTATCTGTCTTTA, for which the sensor-assay potency score (higher = more potent) was -0.808.

On to TTCATTTAAATTGCTAACCAAC, for which the sensor-assay potency score (higher = more potent) is -1.15.

The sequence TTTAGTTCTTTGTGATTCGAGT gave a sensor-assay potency score (higher = more potent) of -0.551.

For TTGCTAACCAACAGGACTGTAT, the sensor-assay potency score (higher = more potent) is -0.182.

TTAACCATAGTAATAGCTGCTT came in with a sensor-assay potency score (higher = more potent) of 0.167.

With TTAAAGTCAGATCTATTCCTAA, the sensor-assay potency score (higher = more potent) came to 0.0356.

Take TGAACTAGCTAGACCAGTCTGC: the sensor-assay potency score (higher = more potent) came to 0.184.

In turn, TTATCTTCAATACAGCACCAAA displayed a sensor-assay potency score (higher = more potent) of -1.15.

As for TAACCATAGTAATAGCTGCTTC, the sensor-assay potency score (higher = more potent) is -0.782.

For another assay, the target named is PTGDR. The description is as above. Particulars: shRNA.
For the sequence ATTAACTGGACAATTATCCTAA, the sensor-assay potency score (higher = more potent) is 0.137.

In the case of TCTGCTTCTTCAGAGGTCCTGT, the sensor-assay potency score (higher = more potent) was 0.273.

In the case of TACTGTTAAATCATACTCCTTG, the sensor-assay potency score (higher = more potent) was found to be 0.542.

Sequence TTTAAGACTTTTAACACTGGTT displayed a sensor-assay potency score (higher = more potent) of -0.351.

Sequence TTAGTGGAATTGCTGCACCGGC had a sensor-assay potency score (higher = more potent) of -1.14.

With TATCCTAACACACCTCTCCAAA, the sensor-assay potency score (higher = more potent) was -1.13.

The sequence TGTACTTACACATTGAAGGTAC showed a sensor-assay potency score (higher = more potent) of 0.268.

Consider TTGATTCCTACTGACACCCTTG, for which the sensor-assay potency score (higher = more potent) came to 0.657.

Sequence TTTTTATGAATGTCCATCGTAT had a sensor-assay potency score (higher = more potent) of -0.379.

TAAATTTCAAAAACAACTGTAT registered a sensor-assay potency score (higher = more potent) of -0.297.

The sequence TACAGTGAGTCACACACTGGTT yielded a sensor-assay potency score (higher = more potent) of -0.86.

In turn, TAGGCAGCCAGCACCACCGGGC came in with a sensor-assay potency score (higher = more potent) of -0.802.

Source of the values: the OligoGym collection.
Note: reference of the scale not given here.
